PostGolgi yeast: growth inhibition of a yeast mutant, post-Golgi transport screen | post-Golgi transport phenotypic cell assay | 98,000 compounds, 0.9% hits | inhibition, % at 10 µM;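 further: yeast cells grown in 1536-well plates; yeast grown about 18 h at 30C before absorbance read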
Cav32 inh: human Cav3.2 channel inhibition, primary screen; B-score at 10 µM; 100,000 compounds, 4% hits; O95180; Cav3.2-expressing cells, Fluo-4 calcium fluorescence FDSS; stronger effect = lower value;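 active means single-dose well whose peak fluorescence ratio is a statistical outlier from its plate by either plate-standardised score or position-corrected B-score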
TNAP act DEA: activators of human TNAP at intermediate phosphate acceptor; P05186; purified TNAP, CDP-star luminescence, 100 mM DEA, 30 min; stronger effect = higher value; scale: 0 levamisole-inhibited, 1 vehicle-only enzyme; activation factor at 20 µM; 64,000 tested, under 10 active; AID 813;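 active means activation factor of at least 2 at 20 µM, relative to controls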
DAT uptake mod: modulates human dopamine transporter uptake under cocaine; Q01959; LLC-PK1 hDAT cells, [14C]-dopamine uptake with cocaine IC80; actives deviate in either direction; B-score at 10 µM; 110,000 compounds, 1.3% hits; AID 449768;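 active means Z score or B-score, a plate-position-corrected score, falls beyond the plate's 99.7% confidence bounds, in either direction; inactive means both scores lie inside the 99.7% bounds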;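 further: scored against the spread of the other compound wells on the same plate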
PostGolgi ctrl: growth of the yeast control strain, post-Golgi counter-screen | efflux-deficient yeast background strain, growth absorbance A615, 16 h | inhibition, % at 10 µM | 98,000 compounds, 5% hits | AID 738
Smad3 FoxH1 inh: Smad3 (human) transcription factor binding inhibition; AID 630; TR-FRET Smad3/Dy647-FoxH1 peptide binding, europium anti-His; P84022; inhibition, % at 25 µM; 88,000 compounds, 0.29% hits;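 active means compounds that reduce the energy-transfer binding signal between the protein and its labelled peptide by more than half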;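 further: 0% = Smad3 plus labelled peptide maximal FRET and 100% = peptide-only background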
* marks the source's active call; other numbers are inactive results; · = not tested or not shown. Rows were chosen to be rich in hits. Some 8.7% of all compounds tested hit in one or more screens of this group. Unless noted, no stated cut-off is given here; in the data, active means inhibition above about 30%; inactive means the rest.

SMILES | PostGolgi yeast | Cav32 inh | TNAP act DEA | DAT uptake mod | PostGolgi ctrl | Smad3 FoxH1 inh
Cc1nnc2n(Cc3ccccc3)c(=O)c3c4c(sc3n12)CCCC4 | · | · | 0.9 | · | · | 6.0
Cc1cc(C)nc(NC(=O)c2ccc(OC(C)C)cc2)n1 | -8.2 | 0.785 | 0.9 | -0.178 | -1.8 | -11.5
COc1cccc(-c2csc(N3CCN(C(=S)Nc4ccccc4Cl)CC3)n2)c1 | 6.1 | -4.05* | · | 1.21 | 24.2 | ·
CCCS(=O)(=O)N1CCN(c2ccccn2)CC1 | 1.4 | 0.183 | 1 | -1.66 | 23.5 | -5.0
CCOC(=O)Cc1csc(NC(=O)COc2ccc(N(C)S(=O)(=O)c3ccc(C)cc3)cc2)n1 | -6.3 | -6.52* | · | 0.0651 | -2.5 | 19.6
COC(=O)C1=C(N)Oc2cc(N(C)C)ccc2C1c1ccccc1OC (configuration not stated) | -11.0 | -6.98* | 1 | -0.561 | 0.0 | 0.6
COC(=O)c1cc(-c2c(C)nn(-c3ccccc3)c2C)n[nH]1 | -4.4 | 0.467 | 0.8 | 0.691 | 16.6 | 8.6
O=c1c2ccccc2ncn1CCCSc1ccccc1 | -1.1 | -0.0187 | · | 0.384 | 10.8 | ·
COC(=O)c1sccc1NC(=O)CSc1cc(Cl)ccc1Cl | -19.0 | · | · | -0.666 | 17.1 | ·
CC(C)(C)C1CCc2nc(NC(=O)Cc3cn4ccsc4n3)sc2C1 (configuration not stated) | 0.3 | -2.27 | 0.9 | 0.0478 | 46.2* | 0.7
Cc1ccc(F)c([C@H]2[C@H]3C=CC[C@@H](C)[C@@H]3C(=O)N2Cc2ccccc2)c1 | · | -0.0778 | · | -0.0185 | · | ·
Cc1cc(Oc2ccccc2)nc(-c2ccccc2)n1 | -10.2 | -0.354 | 0.9 | -1.38 | 0.3 | ·
CCOC(=O)N1CCC(Nc2c(N3CCN(c4cc(Cl)ccc4C)CC3)c(=O)c2=O)CC1 | -0.7 | -4.14* | 1.1 | 0.996 | 13.8 | -1.2
CCCCNC(=O)c1sc(=S)n(-c2ccccc2OC)c1N | -3.9 | 0.176 | · | -0.475 | 1.0 | 3.7
COc1ccccc1NC(=O)CSc1nnc(C)n1CCc1ccccc1 | -3.7 | 0.456 | 0.9 | -7.59* | 1.5 | 9.7
CN(C)S(=O)(=O)c1cccc2nsnc12 | -1.3 | 0.528 | 0.9 | -2.04* | -2.1 | 2.6
Cc1ccc2[nH]c(=O)c(C(c3nnnn3CC3CCCO3)N3CCOCC3)cc2c1 (configuration not stated) | 2.5 | 0.306 | 0.9 | -0.097 | 4.8 | 3.1
COc1ccc(NC(=O)C(C)N(c2ccc(C)cc2)S(C)(=O)=O)c(OC)c1 (configuration not stated) | -9.5 | 0.32 | 0.9 | 0.115 | 23.2 | 0.7
Cc1ccc(Cn2c(CCNc3nc(-c4ccc(Cl)c([N+](=O)[O-])c4)cs3)nc3cc(C(=O)NCCCO)ccc32)cc1 | · | 0.0195 | · | 0.0349 | · | ·
COC(=O)c1c(NC(=O)CN2CCN(C(=O)c3ccco3)CC2)c2c(C)cccc2n1C | 18.4 | 2.26 | 0.9 | -0.784 | -6.4 | -12.5
CCOC(=O)N1CCC(NC(=O)CCc2c(C)nc3c(c(C)nn3-c3ccccc3)c2C)CC1 | · | · | 1 | · | · | -1.7
COCCNC(=O)c1cn(C)c2ccc(S(=O)(=O)N(C)C3CCCCC3)cc2c1=O | -14.7 | 2.81 | 0.9 | 0.627 | 30.5* | 6.7
CC(C)(C)N(NC(=O)Nc1ccccc1)C(=O)c1ccccc1Cl | -2.2 | 0.117 | · | -0.0417 | 8.7 | ·
CCOc1ccccc1NC(=O)CSc1nnc(Cc2cccn2C)n1-c1ccc(F)cc1 | 9.0 | -9.29* | 0.9 | 1.05 | 5.0 | 3.5
O=C(CCC(=O)N1CCN(S(=O)(=O)c2ccc(Cl)cc2)CC1)NC1CCCc2ccccc21 (configuration not stated) | 14.2 | -5.22* | · | 1.42 | 0.4 | 24.3
SMILES | PostGolgi yeast | Cav32 inh | TNAP act DEA | DAT uptake mod | PostGolgi ctrl | Smad3 FoxH1 inh
Cc1ccc(N2C(=O)CC(Sc3nc4ccccc4o3)C2=O)cc1Cl (configuration not stated) | -3.1 | 0.169 | · | -7.16* | 38.5* | ·
COc1cccc(NC(=O)C(OC(=O)/C=C/c2ccc3c(c2)OCO3)c2ccccc2)c1 (configuration not stated) | 3.2 | -5.08* | · | 0.576 | 10.2 | ·
O=C(OCc1ccccc1)c1cccc(-c2nnn(Cc3ccccc3)n2)c1 | 7.6 | -4.08* | · | 0.0297 | -1.1 | -1.4
N#Cc1nc(COc2ccccc2F)oc1NCCCn1ccnc1 | 7.5 | -2.61 | 0.9 | -0.113 | 0.3 | -4.8
Cc1nc2ccccc2cc1OCc1ccc(Cl)cc1 | 1.9 | 0.00666 | · | -2.1 | 35.8* | ·
Cc1cc(C)nc(NC(=O)CSc2nn(C)c(=S)s2)n1 | 39.8* | 0.409 | 0.9 | -0.257 | -5.5 | 8.0
Cn1cccc1Cc1nnc(SCC(=O)Nc2ccc3c(c2)OCO3)n1CCc1ccccc1 | 3.9 | -9.23* | 1 | 1.17 | 16.5 | -26.3
CCn1c(COc2ccccc2)nnc1SCC(=O)CC(=O)Nc1ccccc1OC | -6.8 | -0.184 | 0.9 | -0.257 | 10.0 | -6.0
COc1ccc(OC)c(NC(=O)CSc2ccccc2)c1 | 2.4 | -1.71 | 1 | 0.0766 | 10.5 | 0.2
Cc1ccc(S(=O)(=O)/N=C(\N)Nc2nc(C)c3cc(C)c(C)cc3n2)cc1 | -7.2 | -1.43 | · | 0.00354 | 39.9* | ·
C(=N\c1ncnc2sccc12)/NOCc1ccccc1 | 21.8 | -0.0844 | · | 0.924 | 65.8* | ·
CC(C)CCN(C(=O)Nc1ccccc1)C(C)c1cccs1 (configuration not stated) | 2.9 | -4.82* | · | 0.0751 | 14.2 | 3.4
Nc1ccc(Nc2ccccc2)c(Cl)c1 | 3.3 | 1.09 | 0.9 | -1.15 | 0.5 | ·
COc1ccc(OC)c(NC(=O)CSc2nc3ccccc3c(=O)n2CCNC(C)=O)c1 | 3.8 | 3.59* | 0.9 | -0.813 | -7.3 | 5.7
COc1ccc(Cc2nnc(SCC(=O)NCCc3ccccc3)o2)cc1 | -4.7 | -1.03 | 1 | 1.68 | 11.0 | 12.4
COc1ccc2cc(C(=O)Nc3ccc(F)cc3)sc(=O)c2c1OC | -5.2 | 0.922 | · | 0.0119 | 10.1 | ·
CC(Nc1ccc(Cl)cc1)c1cc(Cl)ccc1O (configuration not stated) | · | -2.99 | · | -0.197 | · | 4.7
CCc1c(C)[nH]c2c(C)cccc2c1=O | -0.6 | 0.688 | · | 0.885 | 1.2 | 14.6
Cc1ccc(C)c(CSc2nnc(-c3cccs3)n2Cc2ccco2)c1 | 25.8 | -0.113 | · | 0.854 | 35.2* | 24.2
Cc1ccc(NC(=O)c2cc(Cl)nc3ccccc23)cc1 | 0.7 | 0.645 | · | -2.46* | -3.0 | ·
CCN(CC)S(=O)(=O)c1ccc(C(=O)Nc2cccc(C)c2)cc1 | -4.4 | -1.58 | · | 0.636 | 7.2 | ·
O=C1c2cccc3c(N4CCCCC4)ccc(c23)C(=O)N1CCO | 13.4 | -6.12* | · | 0.288 | 13.0 | ·
Cc1ccc(/C=N/n2c(-c3cccs3)n[nH]c2=S)cc1 | -9.5 | 0.0767 | · | 0.0191 | 33.3* | ·
COc1nnc(-c2ccc(N3CCCCC3)c(N)c2)c2ccccc12 | · | -6.89* | · | 0.0363 | · | ·
CCN(CC)c1ccc(/C=C/c2nc3ccccc3s2)cc1 | -6.7 | -3.89* | · | 0.535 | -3.3 | ·
COc1ccc(NC(=O)/C(=C\c2cc(OC)c(OC)cc2[N+](=O)[O-])NC(=O)c2ccccc2)cc1 | -2.3 | 0.329 | · | 0.541 | 7.9 | ·

Screening results from PubChem BioAssay.
